Measurements: PubChem BioAssay (NCATS)
Inconclusive results are not listed. Values without a mark were called inactive. Calls follow the shape of the dose curve; as a rule, active = well fitted inhibition curve with a large enough effect; inconclusive = small, poorly fitted or top-dose-only effect; inactive = no such curve, though single readings can be large or run the other way.

assay: S16 Schwann cell PMP22 intronic element firefly luciferase assay (AID 624032); conditions: S16 rat Schwann cells, PMP22 element FLuc, 24 h; series mostly up to 57.5 µM; activity change, negative = inhibition: at the top concentration; also: nearly all actives have a fitted effect of over 30% in size
Excerpt: Charcot-Marie-Tooth-Association [CMTA]
National Center for Advancing Translational Sciences [NCATS]
Charcot-Marie-Tooth (CMT) disease was first characterized by Jean-Martin Charcot and Pierre Marie in France and, independently, by Howard Henry Tooth in England in 1886. CMT is one of the most common inherited neurological diseases, affecting approximately 1 in 2,500 Americans. […] The most prevalent type of CMT is known as CMT1A and caused by a duplication of the PMP22 gene which leads to over-expression of this protein. PMP22 is a glycosylated intrinsic membrane protein accounting for 2-5% of the myelin protein content, and its over-expression results in demyelination and subsequently axonal loss.
A pair of cellular transcription-based assays was developed in the S16 rat Schwann cell lines (Hai, M., et al., 2002) stably transfected with orthogonal reporters - firefly luciferase (Fluc) and beta-lactamase (beta-Lac) - whose expression is driven by an intronic regulatory element of the PMP22 gene (Jones, E.A., et al., 2011) to recapitulate endogenous expression of PMP22. The current assay employs Fluc to report on PMP22 expression. A comprehensive library of approved drugs, the NCGC Pharmaceutical Collection (Huang, R., et al., 2011), was screened in the cross-validating platform of the orthogonal reporter assays to identify drug modulators inhibitory towards PMP22 expression.
A set of counter-screens was devised to address non-specific activity of the library. An ATP-dependent CellTiter-Glo assay (developed by Promega Corp) was utilized to control cell viability. In addition, biochemical Fluc enzyme assay was performed to assess direct inhibition of the Fluc enzymatic activity.
Hai, M., Muja, N., DeVries, G.H., Quarles, R.H. and Patel, P.I. Comparative analysis of Schwann cell lines as model systems for myelin gene transcription studies. J Neurosci Res, 2002. 69(4): pp 497-508
Huang, R., Southall, N., Wang, Y., Yasgar A., Shinn P., Jadhav, A. , Nguyen, D.-T. and Austin, C.P., The NCGC pharmaceutical collection: a comprehensive resource of clinically approved drugs enabling repurposing and chemical genomics. Sci Transl Med, 2011. 3(80): p. 80ps16.
S16 Schwann cell PMP22 intronic element firefly luciferase assay
The FLuc-expressing S16 cells were seeded in white solid 1536-well plates at between 500-750 cells/4uL in DMEM medium containing 10% FBS, w/o phenol red. After overnight incubation at 37 degree Celsius/5% C02, 23 nL of compounds or DMSO were delivered to each well using a pin tool, followed by 24h-incubation at 37 degree Celsius/5% C02. Then 4 uL ONE-Glo luminescent substrate mix (Promega) was added to each well. Luminescence was measured on a ViewLux plate reader (Perkin Elmer). The % activity was determined by normalizing to the average readings of PTC124 (a positive control) - treated cells relative to DMSO-treated cells (0% Activity). The concentration-effect curves were then classified based on curve quality (r2), response magnitude and degree of measured activity.

Which “activity change, negative = inhibition” value does the source give for CCCCOC(=O)c1ccc(N)cc1 here?
Its value is 202%.

With COc1cc(C(=O)NCCCCCC(=O)O)cc(OC)c1OC as the compound, how does the “activity change, negative = inhibition” value read?
The value was 3.23%.

With COC(=O)c1cccnc1 as the compound, how does the “activity change, negative = inhibition” value read?
Its value is 1.32%.

With O=C(OOC(=O)c1ccccc1)c1ccccc1 as the compound, how does the “activity change, negative = inhibition” value read?
Its value is -7.5%.

Which “activity change, negative = inhibition” value does the source give for O=C(NCN1CCOCC1)c1cnccn1 here?
Its value is -16.5%.

Which “activity change, negative = inhibition” value does the source give for NS(=O)(=O)c1cc2c(cc1C(F)(F)F)NCNS2(=O)=O here?
Its value is -2.27% [at 25.7 µM].

For Cc1c(C)c2c(c(C)c1OC(=O)c1cccnc1)CC[C@@](C)(CCC[C@H](C)CCC[C@H](C)CCCC(C)C)O2, which “activity change, negative = inhibition” value is on record?
Its value is 18.4%.

With Cc1ccccc1N=Nc1ccc(N=Nc2c(O)ccc3ccccc23)c(C)c1 as the compound, how does the “activity change, negative = inhibition” value read?
Its value is 7.42%.

With COc1nccnc1NS(=O)(=O)c1ccc(N)cc1 as the compound, how does the “activity change, negative = inhibition” value read?
The value was -5.75%.

For O=C(c1ccccc1)C(O)c1ccccc1 (stereo not given), which “activity change, negative = inhibition” value is on record?
Its value is -26.6%.

For CCOc1ccc(C(=O)OCCN(CC)CC)cc1, which “activity change, negative = inhibition” value is on record?
The value was 2.4%.

For CN1C[C@@H]2C[C@H]1CN2c1cc2c(cc1F)c(=O)c(C(=O)O)cn2C1CC1, which “activity change, negative = inhibition” value is on record?
Its value is -5.86%.

With COc1ccc(NS(=O)(=O)c2ccc(N)cc2)nn1 as the compound, how does the “activity change, negative = inhibition” value read?
The value was -21% [at 25.7 µM].

With NCc1ccc(S(N)(=O)=O)cc1 as the compound, how does the “activity change, negative = inhibition” value read?
The value was 9.09% [at 25.7 µM].

For COc1ccc(C(=O)NCc2ccc(OCCN(C)C)cc2)cc1OC, which “activity change, negative = inhibition” value is on record?
Its value is -6.08%.

For COC(=O)c1ccc(O)cc1, which “activity change, negative = inhibition” value is on record?
The value was 6.47%.

With C[C@@H]1O[C@@H](OC[C@H]2O[C@@H](Oc3c(-c4ccc(O)c(O)c4)oc4cc(O)cc(O)c4c3=O)[C@H](O)[C@@H](O)[C@@H]2O)[C@H](O)[C@H](O)[C@H]1O as the compound, how does the “activity change, negative = inhibition” value read?
Its value is 15.3%.

Which “activity change, negative = inhibition” value does the source give for Cc1cccc(Nc2ccccc2C(=O)O)c1C here?
Its value is 24.4%.

For O=C(/C=C/c1ccccc1)OCc1ccccc1, which “activity change, negative = inhibition” value is on record?
Its value is -11.3%.

For CCCCCCCC(=O)OCC(O)CO (stereo not given), which “activity change, negative = inhibition” value is on record?
Its value is 0.0994%.

For FC(F)(F)C(Cl)Br (stereo not given), which “activity change, negative = inhibition” value is on record?
Its value is 4.48%.

Which “activity change, negative = inhibition” value does the source give for C[C@H]1COc2c(C3(N)CC3)c(F)cc3c(=O)c(C(=O)O)cn1c23 here?
The value was 5.43%.

For Nc1ccc(S(=O)(=O)c2ccc(N)cc2)cc1, which “activity change, negative = inhibition” value is on record?
Its value is -20.4%.

Which “activity change, negative = inhibition” value does the source give for CC(C)=CCC/C(C)=C/CO here?
Its value is -4.12%.

For Cc1cccc(C(=O)O)c1O, which “activity change, negative = inhibition” value is on record?
The value was 21.6%.

For Cc1c(C(=O)NCCO)[n+](=O)c2ccccc2n1[O-], which “activity change, negative = inhibition” value is on record?
Its value is 27.7%.

For O=c1[nH]cnc2nc[nH]c12, which “activity change, negative = inhibition” value is on record?
Its value is -10.6%.

Which “activity change, negative = inhibition” value does the source give for O=C(O)c1ccccc1C(=O)Nc1ccc(S(=O)(=O)Nc2nccs2)cc1 here?
Its value is 9.16%.

For CC(=O)Nc1ccc(OCCOCCOc2ccc(NC(C)=O)cc2)cc1, which “activity change, negative = inhibition” value is on record?
Its value is 2.13%.

With NC(N)=NCCN1CCCCCCC1 as the compound, how does the “activity change, negative = inhibition” value read?
Its value is -10.2% [at 25.7 µM].

Which “activity change, negative = inhibition” value does the source give for O=C(O)CCCCC1CCSS1 (stereo not given) here?
Its value is -1.29%.

With Nc1c2c(nc3c1CCC3)CCCC2 as the compound, how does the “activity change, negative = inhibition” value read?
The value was -4.05%.

Which “activity change, negative = inhibition” value does the source give for CC(=O)NCc1c(I)c(NC(C)=O)c(I)c(C(=O)O)c1I here?
The value was 31.2%.

For O=C1c2ccccc2C(=O)C1c1ccc(Br)cc1, which “activity change, negative = inhibition” value is on record?
Its value is 115%.

With CCCOC(=O)c1ccc(N)cc1 as the compound, how does the “activity change, negative = inhibition” value read?
Its value is 7.11%.

For Cc1c(N(C)C)c(=O)n(-c2ccccc2)n1C, which “activity change, negative = inhibition” value is on record?
The value was -26.4%.

With NC(N)=NS(=O)(=O)c1ccc(N)cc1 as the compound, how does the “activity change, negative = inhibition” value read?
Its value is 23.4% [at 25.7 µM].

With Cc1ccc(S(=O)(=O)NC(=O)NC2CCCCCCC2)cc1 as the compound, how does the “activity change, negative = inhibition” value read?
Its value is 5.36%.

With COc1ccc2cc(CCC(C)=O)ccc2c1 as the compound, how does the “activity change, negative = inhibition” value read?
The value was 109% [at 25.7 µM].

With O=C(O)CCCc1ccccc1 as the compound, how does the “activity change, negative = inhibition” value read?
Its value is 2.87%.
